Reference: ChEMBL document CHEMBL3988442, “University of Dundee, Small-Polar-MMV Screening Library” (2021)
In all, about 48,000 compounds went through this assay and about 13,000 (27%) showed an effect of 50% or more. Some of the results follow.

tested on: Wolbachia pipientis; test: Anti-Wolbachia Cell-Based Screen; format: functional; set-up: scale not given: in the data most compounds retested in dose-response had high values; settings: 5 µM

| Structure (SMILES) | Percent Effect [%] |
| --- | --- |
| COCCN1CCC(NC(=O)C2(c3cc(C)cc(C)c3)CC2)CC1 | 0.6832 |
| Cc1nn(C)c(C)c1NC(=O)CNc1cccc(CC(F)(F)F)c1 | -3.048 |
| Cc1csc(N2CCCN(C(=O)c3ccsc3)CC2)n1 | 30.07 |
| Cn1cc(CN2C[C@@H]3COC[C@]3(C(=O)NCCc3ccccc3)C2)cn1.O=C(O)C(F)(F)F | 92.46 |
| OC(CN(Cc1ccccc1)Cc1cscn1)c1cccs1 (stereo not drawn) | -27.1 |
| O=C(CN1CCC(N2CCNC2=O)CC1)NCC(F)(F)F | -6.225 |
| Cn1nccc1CNC(=O)NC1CCN(c2ncccc2Cl)C1 (stereo not drawn) | -9.354 |
| COc1cccc(CN2CCCCC2c2n[nH]cc2-c2cc(C)no2)c1.Cl (stereo not drawn) | 78.4 |
| CCn1cc(C(=O)N2C[C@H]3C[C@H](Oc4ccccc4)C[C@H]3C2)cn1 | 75.19 |
| CCOCC1CN(C(=O)c2cc(C)oc2C)Cc2c1cnn2C.O=C(O)C(F)(F)F (stereo not drawn) | 4.422 |
| CCCc1n[nH]c(C2CN(C(=O)c3ccc4c(c3)COC4)CCO2)n1 (stereo not drawn) | 124.9 |
| O=S(=O)(c1ccc(Cl)cc1)N1CCOC[C@H](Oc2cnccn2)C1 | -1.113 |
| Cc1n[nH]c(=O)c2c(NC(=O)CN3CCOCC3)oc(C)c12 | 3.045 |
| CCc1noc(CS(=O)(=O)Cc2ccccc2C)n1 | 2.156 |
| COCc1nc2cc(NCc3ccc(CO)o3)ccc2o1 | -0.637 |
| O=C(c1cc(-c2ccco2)nc2c(Cl)cccc12)N1C[C@H]2CNC[C@H]2C1 | 10.23 |
| O=C(C1CCCO1)N1CCC2(CC1)COCCN2CC1CC1 (stereo not drawn) | 91.17 |
| Cc1nccc([C@H]2C[C@@H]3CCN(S(C)(=O)=O)C[C@H]3O2)n1 | 116.1 |
| COc1cccc(C2CCCN2C(=O)c2cc3c([nH]c2=O)CCC3)c1 (stereo not drawn) | 13.18 |
| Cc1c[nH]c(CN(C)C(=O)CCn2cnc3ccccc32)n1 | -8.611 |
| CN(C)C(C(=O)N1CCC(C#N)CC1)c1ccccc1F (stereo not drawn) | -0.3171 |
| COc1ccc(CNC2CCCN(Cc3noc(C)n3)C2)cc1F (stereo not drawn) | -5.655 |
| N#Cc1cccc(OCCN2CCCC(c3noc(C4CC4)n3)C2)c1 (stereo not drawn) | -47.81 |
| CCc1nc(CN2CCN(c3ncnc4cc(F)ccc34)CC2)no1 | -16.98 |
| Cc1cnn(C2CCCN(C(=O)CCCn3ccnc3C)C2)c1 (stereo not drawn) | 111.3 |
| COCCN(Cc1ccoc1)C(=O)c1ccccc1OC | 102.9 |
| CC(C)Cc1nc(NC(=O)c2cc(-c3cccnc3)n[nH]2)n[nH]1 | 127.5 |

| Structure (SMILES) | Percent Effect [%] |
| --- | --- |
| Cl.O=C(NCCn1nc(C2CCNC2)c2cccnc21)C1CCC1 (stereo not drawn) | 119.3 |
| CCCc1nc(CNC(=O)Cc2csc(C)n2)cs1 | -2.31 |
| CC(CN1CCCC1=O)NC(=O)c1cc(-c2cccc(Cl)c2)no1 (stereo not drawn) | -44.82 |
| c1ccc2oc(N3CCCC4(CCOC4)C3)nc2c1 (stereo not drawn) | -10.39 |
| CNC(=O)c1ccc(-n2c(COCC(=O)O)nc3c(C)cccc32)o1 | -7.772 |
| Cc1nc(CN2C(=O)CCC23CCN(c2ncccn2)CC3)cs1.O=C(O)C(F)(F)F | 11.75 |
| O=C(O)C(F)(F)F.O=C([C@H]1COC[C@H]2CN(C3CCOCC3)C[C@H]21)N1CCC(F)CC1 | -1.372 |
| CC(C(=O)N1CCc2sccc2C1)N1CCCN(C2CC2)CC1 (stereo not drawn) | 6.579 |
| CCCS(=O)(=O)N1CCCC(c2nc(-c3ccccc3)c[nH]2)C1 (stereo not drawn) | 7.84 |
| Cc1ccc(S(N)(=O)=O)cc1C(=O)N1CCc2c(ncnc2N(C)C)C1 | -11.64 |
| O=C(NCC1(O)CCOC1)NCC1(c2ccccc2Cl)CC1 (stereo not drawn) | 3.661 |
| O=C(c1cccnc1)N1C[C@@H]2CN(CCN3CCCC3)C(=O)[C@@H]2C1 | -1.372 |
| CC1CCN(C(=O)CN2CCC(c3n[nH]c(C4CC4)n3)CC2)CC1 | -23.79 |
| CC(C)c1cnc(CN(C)C2CCN(CCc3ccncc3)C2)o1 (stereo not drawn) | -3.327 |
| CC(C)Nc1nc(N2CCCC2)nc2c1CN(C(C)C)CC2 | 4.85 |
| CCCn1ccnc1CN1C[C@@H](NC(C)=O)[C@H](c2ccc(C)cc2)C1 | -5.902 |
| CO[C@@H]1CCN(Cc2c(C)noc2C)[C@@H]2CN(Cc3cccnc3)C[C@@H]21.O=C(O)C(F)(F)F.O=C(O)C(F)(F)F.O=C(O)C(F)(F)F | 82.84 |
| CCCc1nnnn1Cc1cn2c(C)cccc2n1 | -18.43 |
| Cc1n[nH]c(C)c1CNC(=O)c1cn(CCC2CCCCN2)nn1 (stereo not drawn) | -13.81 |
| COCCN(C)C(C(=O)O)c1cc(Cl)ccc1OC (stereo not drawn) | -4.575 |
| CCC1(O)CCCN(c2nc(C(C)(C)C)nc3c2cnn3C)C1 (stereo not drawn) | -1.49 |
| O=C1OCCN1c1cccc(CNS(=O)(=O)Cc2ccc(F)cc2)c1 | -0.8668 |
| Cc1nn(C)c2nc(N(CCN(C)C)C3CCCC3)sc12 | -1.05 |
| O=C(CCCn1cncn1)N1CCCCC1c1nccs1 (stereo not drawn) | -0.08053 |
| O=C(C1CCC1)N1CC[C@@H]2CN(Cc3cccnc3)S(=O)(=O)[C@@H]2CC1 | 102.5 |
| CCS(=O)(=O)CCN1CCN(C(C)c2cccnc2)CC1 (stereo not drawn) | 4.9 |
